Bioassay records (PubChem BioAssay)
A selection: hits, their analogues and other compounds. The true share with any hit is near 12%.
ALDH1A1 block – ALDH1A1 (human) enzyme inhibition | 220,000 tested, 7.3% active | AID 1030 | Potency, µM (highest dose often 75.3 µM), without a hit: at the top dose activity, negative = inhibition, actives largely listed as inhibitors | P00352 | Purified ALDH1A1, NADH fluorescence, propionaldehyde substrate; active = well fitted inhibition curve with a large enough effect, not every such curve was filed as active; inconclusive = small, poorly fitted or top-dose-only effect, or another doubt; inactive = no such curve, though single readings can be large or run the other way;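 note: plate controls were no enzyme wells and a reference inhibitor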
Target sequence (P00352 whole entry, looked up): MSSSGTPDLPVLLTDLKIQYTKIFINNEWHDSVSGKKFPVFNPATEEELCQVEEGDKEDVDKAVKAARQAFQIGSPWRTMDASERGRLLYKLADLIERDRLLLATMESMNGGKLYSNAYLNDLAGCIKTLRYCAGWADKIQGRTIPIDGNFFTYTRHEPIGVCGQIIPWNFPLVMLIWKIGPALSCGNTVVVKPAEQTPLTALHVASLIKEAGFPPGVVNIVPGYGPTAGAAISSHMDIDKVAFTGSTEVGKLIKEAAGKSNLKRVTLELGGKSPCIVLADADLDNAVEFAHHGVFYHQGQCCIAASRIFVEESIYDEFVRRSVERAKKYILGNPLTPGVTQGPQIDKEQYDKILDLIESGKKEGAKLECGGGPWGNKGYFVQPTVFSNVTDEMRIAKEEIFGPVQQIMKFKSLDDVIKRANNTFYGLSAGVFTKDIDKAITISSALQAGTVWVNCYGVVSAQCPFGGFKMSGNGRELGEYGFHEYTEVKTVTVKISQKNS
PLK1 PBD block – PLK1 (human) polo-box domain binding inhibition | P53350 | Plk1 PBD binding of FITC phosphopeptide, fluorescence polarization | Potency, µM, for the others: max response, negative = inhibition, hits mostly inhibitors | 360,000 tested, 2.8% active | AID 720504; note: series mostly up to about 57 µM; nearly all actives have a fitted effect of over 65% in size
RORg inh – ROR gamma (mouse) transcription inhibition | P51450 | Drosophila S2 Gal4-RORgamma UAS-luciferase reporter, 20 h | Potency, µM (top dose mostly 53.6 µM), for inactives: at the highest dose activity change, negative = inhibition, actives largely listed as inhibitors | 310,000 tested, 5.4% active; note: nearly all actives have a fitted effect of over 60% in size
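Stably transfected Drosophila Schneider cells are the test system, with ROR gamma fused to Gal4 and luciferase under UAS control; luminescence is read after 20 hr of 700 uM copper sulfate induction at ambient temperature.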
VP16 counter – counter-screen for ROR gamma inhibitors: Gal4-VP16 reporter. Drosophila S2 Gal4-VP16 UAS-luciferase, luminescence, 20 h. Potency, µM (highest dose often 53.6 µM), inactives show top-dose activity, negative = inhibition, most hits filed as inhibitors. 310,000 tested, 3.5% active;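 note: Gal4-VP16 expression switched on by copper sulfate through the metallothionein promoter; nearly all actives have a fitted effect of over 50% in size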
Sfp PPTase inh – Sfp phosphopantetheinyl transferase inhibition; Q9F4F7; Biochemical Sfp PPTase activity, qHTS; Potency, µM, without a hit: largest response in the series, negative = inhibition, hits mostly inhibitors; 310,000 tested, 3.5% active; AID 1490;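 note: the enzyme is Sfp with the accession as filed and its product quenches rhodamine fluorescence; 0% = enzyme reaction without inhibitor and -100% = no enzyme wells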
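Reaction rates are the 30-min fluorescence difference (ex 525, em 598 nm) in wells containing 15 nM Sfp, 5 uM rhodamine-CoA and 12.5 uM BHQ-2-YbbR at pH 7.6 with 10 mM MgCl2.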
* marks the source's active call; other numbers are inactive results; ? = inconclusive; nt = not tested or not shown; [ ] = remark or other dose. Unless noted, calls come from the whole dose curve; as a rule, active = well fitted curve in the direction sought with a large enough effect; inconclusive = small, poorly fitted or top-dose-only effect, or another doubt; inactive = no such curve, though single readings can be large; an effect the other way counts as inactive or inconclusive. Unless noted, % is set by controls: 0 for no effect and ±100 for the full control effect; potency is the fitted concentration of half-maximal effect.

SMILES | ALDH1A1 block | PLK1 PBD block | RORg inh | VP16 counter | Sfp PPTase inh
CC(C)Cc1nc(NCCN2CCOCC2)c(C#N)c2c1COC(C)(C)C2 | -1% | -10% | -20% | 3% | 19%
CC1CCN(c2nc3c(c(=O)[nH]c(=O)n3C)n2CC(C)CSc2nnnn2-c2ccccc2)CC1 (configuration not stated) | 20µM* | -13% | 13% | 0% | 19%
COc1cccc(-c2ccc(SCC(=O)N3CCc4ccccc43)nn2)c1 | 20µM* | nt | 29% | -16% | -16%
Cc1ccccc1-c1cc(C(=O)Nc2nc3c(s2)CCCC3)c2ccccc2n1 | ? | ? | 10µM* | -18% | -25%
CN(C)C(=O)c1sccc1Oc1ccc(F)cc1[N+](=O)[O-] | 5% | 24µM* | 7% | ? | 18%
COc1cc(NS(=O)(=O)c2ccc(OC)c(C)c2C)c(OC)cc1Cl | ? | 1% | ? | 6.3µM* | ?
O=C(NC(=S)N1CCN(c2ccc([N+](=O)[O-])cc2)CC1)c1ccccc1Cl | ? | -11% | 0.45µM* | 1.4µM* | 20%
CCOc1cc(C(c2c(O)nc(SC)[nH]c2=O)c2c(O)nc(SC)[nH]c2=O)ccc1O | nt | 12µM* | nt | nt | nt
COCCn1c(=O)c(-c2cn(C)c3ccccc23)nc2cnc(Oc3ccccc3)nc21 | ? | nt | 18% | -12% | 20%
Cc1c(C(=O)NCc2cccs2)sc(=O)n1Cc1ccc(S(C)(=O)=O)cc1 | nt | -19% | nt | nt | nt
N#Cc1c(N2C(=O)C3C4C=CC(C4)C3C2=O)sc2c1CCC2 (configuration not stated) | 18µM* | -9% | 16% | 2% | 20%
CC(=O)N1CCc2cc(C(=O)CN3CCC(C)CC3)ccc21 | 20µM* | -9% | 18% | 8% | -11%
CCCCC/C=C\C/C=C\C=C\[C@@H](O)C/C=C\CCCC(=O)O | 1% | nt | 11% | 5% | 8%
COc1ccc(N(CC(=O)NCCSC2CCCCC2)S(C)(=O)=O)c(OC)c1 | 14µM* | -18% | 1% | 0% | ?
Cc1cc2ncc(-c3ncc(C(F)(F)F)cc3Cl)cn2n1 | 7% | -8% | 7.9µM* | 10µM* | 10%
COc1ccc(Nc2c([N+](=O)[O-])ccc3c2=NC2(CCCCC2)N=3)cc1 | 7.1µM* | 2% | -36% | -16% | -3%
Cc1ccc2[nH]cc(C(=O)CCl)c2c1 | -1% | 15µM* | -14% | -11% | 12%
Cc1ccc(-n2ncc3c(NNC(=O)Cc4ccccc4)ncnc32)cc1 | -3% | -14% | 13µM* | ? | -13%
Cn1c(-c2ccccc2)c(O)c(=O)c2ccccc21 | -6%[13.5 µM] | nt | -9%[10 µM] | 1%[10 µM] | 26%
COC(C(=O)C(O)C(C)O)C1Cc2cc3cc(OC4CC(OC5CC(O)C(O)C(C)O5)C(O)C(C)O4)c(C)c(O)c3c(O)c2C(=O)C1OC1CC(OC2CC(OC3CC(C)(O)C(O)C(C)O3)C(O)C(C)O2)C(O)C(C)O1 (configuration not stated) | nt | nt | 0.71µM* | 0.79µM* | 1%
Cc1cc(=O)oc2cc(OCC(=O)N/N=C/c3ccccc3O)ccc12 | nt | -13% | 2.2µM* | -19% | -14%
CCNC(=S)/C(=C(/[O-])c1ccc([N+](=O)[O-])cc1)[n+]1ccccc1 | ? | -15% | 16% | 6% | -15%
C[C@H](CO)N1C[C@H](C)[C@@H](CN(C)C(=O)Nc2cccc(F)c2)Oc2ncc(Br)cc2C1=O | nt | -2% | nt | nt | nt
O=C(COC(=O)Cn1cc(C(F)(F)F)ccc1=O)Nc1ccc(Br)cc1F | nt | -4% | nt | nt | nt
Cc1noc(NS(=O)(=O)c2ccc(NC(=O)c3cc(-c4ccccc4Cl)nc4ccccc34)cc2)c1C | 4% | 38µM* | 8% | 2% | 23%
SMILES | ALDH1A1 block | PLK1 PBD block | RORg inh | VP16 counter | Sfp PPTase inh
COCCn1c(C)cc(C(=O)CSc2nnc3ccccn23)c1C | 7% | -4% | 3.2µM* | ? | 10%
CN(CCO)c1cccc2c1S(=O)(=O)N[C@@H](Cc1ccccc1)CO2 | nt | -2% | nt | nt | nt
O=C(NNc1ncc(C(F)(F)F)cc1Cl)c1ccc(Cl)c(Cl)c1 | -10% | 10% | 11µM* | ? | 15%
O=C(O)CC/C(=N/NC(=O)c1cn(-c2ccccc2)nc1-c1ccccc1)C(=O)O | 4.5µM* | ? | -6% | 1% | -17%
Cc1cnc(CN(C)C(=O)C2CCC(=O)N(CCc3ccc(Cl)cc3)C2)[nH]1 (configuration not stated) | nt | -5% | nt | nt | nt
CCOC(=O)C1C(C(=O)OC)=C(CC(C)C)c2ccccc2N1S(=O)(=O)C(F)(F)F (configuration not stated) | 2% | nt | 34% | 5% | 16%
O=[N+]([O-])c1cnc(N2CCCCC2)c([N+](=O)[O-])c1 | 18µM* | -7% | 14% | ? | 7%
CCc1cc2c(SCC(=O)Nc3ccc(NC(C)=O)cc3)ncnc2s1 | nt | 7% | nt | nt | nt
Cc1ccc2cccc(NC(=O)c3ccc(Br)o3)c2n1 | ? | -11% | -14% | -4% | -29%
O=C(C1CCN(S(=O)(=O)c2ccc(-n3cnnn3)cc2)CC1)N1CCN(c2ccccc2)CC1 | 28µM* | -1% | 9% | -3% | 1%
COc1ccc(C(C)=O)c(O)c1 | ? | nt | -35% | 0% | -9%
c1ccc(CNc2nc(NCCc3ccncc3)c3sccc3n2)cc1 | nt | -3% | nt | nt | nt
O=C(OCC(=O)N1CCCc2ccccc21)c1cncc(Br)c1 | -20% | 1% | ? | 1.1µM* | 71µM*
COc1ccccc1-c1nnc(Nc2nc3c(OC)cccc3s2)o1 | ? | 0% | 1.6µM* | ? | 18%
CC(=O)NC1=NN(C(C)=O)C2(S1)C(=O)N(CC(C)C)c1ccc(C)cc12 (configuration not stated) | nt | -4% | -14% | -2% | 12%
Cc1ccc(-n2[nH]c(C)c(C=Nc3ccc(S(=O)(=O)Nc4nccs4)cc3)c2=O)cc1C | 4% | -30% | 12%[10 µM] | 2% | 5%
O=C(c1ccc(NC2=NC3CS(=O)(=O)CC3S2)cc1)N(CCO)Cc1ccccc1 (configuration not stated) | nt | -7% | -22% | 2% | 8%
COC(=O)C1(C(=O)OC)CC2=CCC3C(=O)N(c4ccccc4)C(=O)C3C2Cc2ccccc2[C@@H]1C[N+](=O)[O-] (some centres not stated) | -13% | nt | -25% | 4% | 4%
CC(C)Cn1c(-c2nn(C)cc2Cl)n[nH]c1=S | 8% | -7% | 11µM* | ? | -10%
Cc1c(N2CCCCC2)[nH]c2ccccc12 | nt | -5% | nt | nt | nt
COc1cc(CN2CCCCC2)cc2cc(C(=O)O)c(=O)oc12 | 2%[13.5 µM] | nt | nt | nt | nt
CC1(C)CC(=O)C2=C(C1)NC(=S)C(C#N)C21CCCCC1 (configuration not stated) | nt | 11µM* | 10µM* | 11% | 11µM*
CCN1C(C)=C(C)S/C1=C1\SC(=S)N(C2CCCCC2)C1=O | -8% | ? | -1% | 2% | 16%
C/C=C/C(=O)Nc1cccc(C2=NOC3(C2)C[C@H](C(N)=O)N(C(=O)c2ccccc2C(=O)c2ccccc2)C3)c1 (some centres not stated) | nt | nt | 14% | -7% | 8%
C/C(=N\NC(=O)c1cccc(C)c1O)c1ccc(NC(=O)Cc2ccccc2)cc1 | nt | -7% | 11µM* | ? | 15%
CCCN(CCC)CCNC(=O)c1cc2c(=O)n(C)c3ccccc3c2n1C | ? | 19µM* | -19% | -1% | 12%
Clc1ccccc1N/N=C/c1ccc2c(c1)OCO2 | ? | -9% | -1% | 5% | -25%
